Records with an inconclusive call do not appear. Calls of active or inactive are those of the source. The call rests on the fitted dose curve; in most records, active means well fitted cell-killing curve with a large enough effect; inconclusive means small, poorly fitted or top-dose-only effect, or effect the other way; inactive means flat fitted curve, though single readings scatter.
What was measured:
Assay in all cases: Primary qHTS to identify gynecologic anti-cancer compounds using libraries of approved drugs and bioactive compounds (AID 1345084); further: nearly all actives have a fitted effect of over 55% in size
C33A = settings: Gynecologic cancer cell panel viability, ATPlite luminescence, 48 h; series mostly up to 57.5 µM
Summary of the method: (§1)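 48 h compound exposure at 37 C, 5% CO2; five-point qHTS. ATPlite luminescence readout of cell ATP.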

CAOV3 = settings: Gynecologic cancer cell panel viability, ATPlite luminescence, 48 h; series mostly up to 57.5 µM
Summary of the method: as §1

CASKI = settings: Gynecologic cancer cell panel viability, ATPlite luminescence, 48 h; series mostly up to 57.5 µM
Summary of the method: as §1

Es-2 = settings: Gynecologic cancer cell panel viability, ATPlite luminescence, 48 h; series mostly up to 57.5 µM
Summary of the method: as §1

HeLa = settings: Gynecologic cancer cell panel viability, ATPlite luminescence, 48 h; series mostly up to 57.5 µM
Summary of the method: as §1

Hek293T = settings: Gynecologic cancer cell panel viability, ATPlite luminescence, 48 h, control line for the selectivity index; series mostly up to 57.5 µM
Summary of the method: as §1

JEG-3 = settings: Gynecologic cancer cell panel viability, ATPlite luminescence, 48 h; series mostly up to 57.5 µM
Summary of the method: as §1

OV90 = settings: Gynecologic cancer cell panel viability, ATPlite luminescence, 48 h; series mostly up to 57.5 µM
Summary of the method: as §1

PA-1 = settings: Gynecologic cancer cell panel viability, ATPlite luminescence, 48 h; series mostly up to 57.5 µM
Summary of the method: as §1

SKOV3 = settings: Gynecologic cancer cell panel viability, ATPlite luminescence, 48 h; series mostly up to 57.5 µM
Summary of the method: as §1

Tov-21-G = settings: Gynecologic cancer cell panel viability, ATPlite luminescence, 48 h; series mostly up to 57.5 µM
Summary of the method: as §1

Tov112D = settings: Gynecologic cancer cell panel viability, ATPlite luminescence, 48 h; series mostly up to 57.5 µM
Summary of the method: as §1

Measured: Potency

N#C[C@@H]1CCCN1C(=O)CNC12CC3CC(CC(O)(C3)C1)C2
inactive: all assays above

CC1=CC(=O)C2(OC3OC(C)C(O)C(OC(=O)/C=C/c4ccccc4)C3O)C=COC(OC3OC(CO)C(O)C(O)C3O)C12 (centres undefined)
inactive: all assays above

COC(=O)N[C@H](C(=O)N1[C@@H]2CC[C@@H](C2)[C@H]1c1nc2ccc(-c3ccc4c(c3)C(F)(F)c3cc(-c5cnc([C@@H]6CCC7(CC7)N6C(=O)[C@@H](NC(=O)OC)C(C)C)[nH]5)ccc3-4)cc2[nH]1)C(C)C
inactive: all assays above

Cc1cc(C)nc(NS(=O)(=O)c2ccc(NC(=S)NC(=O)COc3ccc(Br)cc3Cl)cc2)n1
inactive: all assays above

COC(=O)[C@@H](O)[C@H]1[C@@]2(C)CC3(O)[C@@H](C(=O)[C@H]2O)[C@]24O[C@]25CC(=O)O[C@@H](c2ccoc2)[C@]5(C)CCC4[C@]13C (some centres undefined)
inactive: all assays above

CC(C)=C/C=C\[C@H](C)[C@H]1CC[C@]2(C)C[C@@H]3C(C)=CC(=O)C3/C(CO)=C\C[C@@H]12 (some centres undefined)
inactive: all assays above

CC[C@H](NC(=O)[C@H](CS(=O)(=O)CC1CC1)N[C@@H](c1ccc(F)cc1)C(F)(F)F)C(=O)C(=O)NC1CC1
inactive: all assays above
